# Data taken from PubChem BioAssay (NCATS).
# Inconclusive results are not listed. Entries that show only a call come without a potency. Active and inactive are the calls of the source. Unless noted, calls follow the shape of the dose curve; as a rule, active = well fitted curve in the direction sought with a large enough effect; inconclusive = small, poorly fitted or top-dose-only effect, or another doubt; inactive = no such curve, though single readings can be large; an effect the other way counts as inactive or inconclusive.
# Molecular target: Calcium and integrin-binding protein 1 (Homo sapiens) (UniProt Q99828)
# Sequence (Q99828 whole entry, looked up): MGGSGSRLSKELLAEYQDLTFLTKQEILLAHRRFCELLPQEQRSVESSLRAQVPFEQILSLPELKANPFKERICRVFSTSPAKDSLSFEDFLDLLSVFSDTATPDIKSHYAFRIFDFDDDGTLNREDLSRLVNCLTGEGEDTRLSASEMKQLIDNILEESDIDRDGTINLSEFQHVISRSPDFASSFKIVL
# Assay: Primary qHTS for Identification of Calcium Integrin Binding Protein 1 (CIB1) Competitor (AID 1508620);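 also: GST tagged CIB1 binding a fluorescein labelled alphaIIb integrin peptide tracer; top concentration of the series differs between compounds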
# Conditions: CIB1-GST / FITC-alphaIIb peptide fluorescence polarization; series mostly up to 114 µM
# How it was run: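 CIB1-GST (1 uM final) and compound incubated 15 min at room temperature before adding FITC-alphaIIb peptide tracer (100 nM final). Competition for binding read by fluorescence polarization (ex 480, em 540) after another 15 min at room temperature.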
row,Compound,Potency
1,C[C@H](Oc1ccc(S(C)(=O)=O)cc1C(=O)N1CCN(c2ncc(C(F)(F)F)cc2F)CC1)C(F)(F)F,inactive
2,O=C(Nc1c(-c2cccs2)nc2ccccn12)c1ccc(Cl)cc1,inactive
3,CC(C)(C)Nc1nc(Nc2ccc(C(N)=O)cc2)cc(N)c1C#N,inactive
4,C=C(F)c1sc(CNCCCNc2cc(=O)c3ccccc3[nH]2)c(C)c1Br,inactive
5,O=S(=O)(c1ccccc1)c1cnc2c(N3CCNCC3)cccc2c1,inactive
6,COc1ccc(C2(O)CCC(N3CC[C@@H](NC(=O)CNC(=O)c4cccc(C(F)(F)F)c4)C3)CC2)cn1 (stereo partly specified),inactive
7,CCCC1(c2ccccc2)NC(=O)N(CC(=O)N(C)Cc2c(F)cccc2Cl)C1=O (stereo unspecified),inactive
8,Cc1cc(N2CCN([C@@H]3CN[C@H](C(=O)N4CCSC4)C3)CC2)n(-c2ccccc2)n1,inactive
9,CC(C)S(=O)(=O)NC[C@H](C)c1ccc(NC(=O)c2cc(F)cc(F)c2)cc1,inactive
10,CCc1cccc(CC)c1NC(=O)c1nn(C)c2c1CCc1cnc(Nc3ccc(C(=O)NC4CCN(C)CC4)cc3OC(F)(F)F)nc1-2,inactive
11,C[C@@H]1CCN(C(=O)N2CCCC2)C[C@@H]1N(C)c1ncnc2[nH]ccc12,inactive
12,CCCCNc1ccc(-c2ccc(CN3CCOCC3)cn2)c(NC2CCC(O)CC2)c1 (stereo unspecified),inactive
13,Cc1nc(Nc2n[nH]c3c2CN(C(=O)NC(CN(C)C)c2ccccc2)C3(C)C)c2sccc2n1 (stereo unspecified),inactive
14,O=C(Nc1ccc(Cl)cc1F)c1ccccc1O,inactive
15,O=C(CSc1nc2c(c(=O)n1-c1ccccc1)SCC2)Nc1ccc(-c2ccccc2)cn1,inactive
16,C[C@@H](O)[C@H](NC(=O)c1ccc(C#Cc2ccc(CN3CCOCC3)cc2)cc1)C(=O)NO,inactive
17,O=C(NCc1ccc(F)cc1)C(=O)c1c[nH]c2ccccc12,inactive
18,COc1ccc(C2=N[C@@H](c3ccc(Cl)cc3)[C@@H](c3ccc(Cl)cc3)N2C(=O)N2CCNC(=O)C2)c(OC(C)C)c1,inactive
19,N#Cc1c(Oc2ccc(F)c(NC(=O)Cc3cccc(C(F)(F)F)c3)c2)ccc2nc(NC(=O)C3CC3)sc12,inactive
20,COc1ccccc1NC(=O)OCC1CCN(C(=O)OC(C)(C)C)CC1,inactive

row,Compound,Potency
1,COC(=O)N[C@@H](C)CNc1nccc(-c2cn(C(C)C)nc2-c2cc(Cl)cc(NS(C)(=O)=O)c2F)n1,inactive
2,CCOC(=O)c1sc(NC(=O)[C@H](C(C)C)n2c(=O)[nH]c3ccccc3c2=O)nc1C,inactive
3,Nc1nc2c(c(N3CCNCC3)n1)CCC1=C2[C@@H]2CCCC[C@@H]2O1,inactive
4,CC(C)(C)NC(=O)[C@@H](c1cccnc1)N(C(=O)c1ccco1)c1ccc(C(C)(C)C)cc1,inactive
5,CNC(=O)c1ccccc1Nc1nc(Nc2ccc(N3CCNCC3)cc2)ncc1Cl,inactive
6,CC(C)c1nnc(-c2ccc(-c3ccccc3)nc2)n1-c1cccc2nonc12,inactive
7,CNS(=O)(=O)c1ccccc1Nc1nc(Nc2ccc(N3CCN(C)CC3)cc2OC)ncc1Cl,inactive
8,CC(=O)N1CCN(Cc2ccc([C@H](C)Nc3nccc(N4C(=O)OC[C@@H]4C(C)C)n3)cc2)CC1,inactive
9,COc1ccc2cc(C(C)C(=O)Oc3ccc(C(N)=S)cc3)ccc2c1 (stereo unspecified),inactive
10,CC[C@H](CO)Nc1nc(NCc2ccc(-c3ccccn3)cc2)c2ncn(C(C)C)c2n1,inactive
11,Cc1noc(=O)c2ccc(NC(=O)C(O)(CC(C)(C)c3cccc4c3OCC4)C(F)(F)F)cc12 (stereo unspecified),inactive
12,O=C(NCC(O)CO)c1ccncc1Nc1ccc(I)cc1F (stereo unspecified),inactive
13,Cc1nc2ccc(Oc3ccc(F)cc3)cc2c(=O)n1C[C@H]1CCCN(C(C)C)C1,inactive
14,CC(=O)NCC(=O)N1C2CCC1c1cc(Nc3ncc(C(F)(F)F)c(NC4CCC4)n3)ccc12 (stereo unspecified),inactive
15,Cc1cc2c(F)c(Oc3ncnn4cc(OCC(C)O)c(C)c34)ccc2[nH]1 (stereo unspecified),inactive
16,CCCC(=O)C1CCN(c2ncnc3c2CN(C(=O)c2ccc(-c4ccccc4)cc2)CC3)CC1,inactive
17,C=CC(=O)Nc1cc(Nc2ncc(Cl)c(-c3c[nH]c4ccccc34)n2)c(OC)cc1N(C)CCN(C)C,inactive
18,COc1cc(Br)c(Nc2nc(-c3c(C)nc4ncccn34)cs2)c(Br)c1,inactive
19,O=C(NCc1ccc(S(=O)(=O)c2cc(F)cc(F)c2)cc1)c1ccc2nccn2c1,inactive

# Molecular target: Cytochrome P450 2D6 (Homo sapiens) (UniProt P10635)
# Sequence (P10635 whole entry, looked up): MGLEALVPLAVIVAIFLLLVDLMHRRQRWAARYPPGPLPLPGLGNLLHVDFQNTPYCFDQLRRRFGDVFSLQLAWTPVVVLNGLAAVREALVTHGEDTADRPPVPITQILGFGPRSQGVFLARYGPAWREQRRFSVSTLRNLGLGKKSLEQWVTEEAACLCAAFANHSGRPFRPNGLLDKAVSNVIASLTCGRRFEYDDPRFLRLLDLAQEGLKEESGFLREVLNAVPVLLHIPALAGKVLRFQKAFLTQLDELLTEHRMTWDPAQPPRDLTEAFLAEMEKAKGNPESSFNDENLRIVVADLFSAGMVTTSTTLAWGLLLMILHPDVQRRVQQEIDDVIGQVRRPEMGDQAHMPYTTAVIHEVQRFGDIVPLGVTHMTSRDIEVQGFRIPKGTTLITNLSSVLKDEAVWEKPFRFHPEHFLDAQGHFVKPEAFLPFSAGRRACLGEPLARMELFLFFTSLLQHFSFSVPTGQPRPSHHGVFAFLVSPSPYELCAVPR
# Assay: Cytochrome P450 family 2 subfamily D member 6 (CYP2D6) small molecule antagonists: luciferase biochemical (cell-free) qHTS assay (AID 1645840; active = well fitted curve in the direction sought with a large enough effect in the repeat runs; an effect the other way counts as inactive or inconclusive; also: nearly all actives have a fitted effect of over 55% in size; also: potency is read from the fitted curve at half-maximal effect)
# Conditions: P450-Glo CYP2D6 enzyme, luciferin luminescence, 1 h; series mostly up to 57.4 µM
# How it was run: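 P450-Glo CYP2D6 system: proluciferin substrate converted by enzyme to luciferin, read by luminescence proportional to activity. Enzyme-substrate mix with compound 10 min at room temperature, then NADPH regeneration 1 h before detection reagent.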
row,Compound,Potency
1,C=C(F)c1sc(CNCCCNc2cc(=O)c3ccccc3[nH]2)c(C)c1Br,1.07 µM (active)
2,COc1ccc(C2(O)CCC(N3CC[C@@H](NC(=O)CNC(=O)c4cccc(C(F)(F)F)c4)C3)CC2)cn1 (stereo partly specified),10.7 µM (active)
3,CCc1cccc(CC)c1NC(=O)c1nn(C)c2c1CCc1cnc(Nc3ccc(C(=O)NC4CCN(C)CC4)cc3OC(F)(F)F)nc1-2,9.28 µM (active)
4,C[C@@H](O)[C@H](NC(=O)c1ccc(C#Cc2ccc(CN3CCOCC3)cc2)cc1)C(=O)NO,inactive
5,Nc1nc2c(c(N3CCNCC3)n1)CCC1=C2[C@@H]2CCCC[C@@H]2O1,19 µM (active)
6,CNC(=O)c1ccccc1Nc1nc(Nc2ccc(N3CCNCC3)cc2)ncc1Cl,inactive
7,CCCC(=O)C1CCN(c2ncnc3c2CN(C(=O)c2ccc(-c4ccccc4)cc2)CC3)CC1,21.3 µM (active)
